Measured values published in the supplement of paper PMC3334620.
In all, about 33,000 sequences were measured (“E-score (-0.5 to 0.5)”: median about -0.054, highest 2% from about 0.39 on). This excerpt belongs to a sample that is enriched for the highest values.

What follows are sequences tested against Ylr278c (UniProt Q05854) (assay: PBM E-score (8-mer binding enrichment) (E-score (-0.5 to 0.5)); higher = stronger / more preferred TF binding). Settings: protein concentration: 200 nM; construct: GST-DNA-binding domain.
Sequence of UniProt Q05854 (Q05854 whole entry, the tested form may be a part): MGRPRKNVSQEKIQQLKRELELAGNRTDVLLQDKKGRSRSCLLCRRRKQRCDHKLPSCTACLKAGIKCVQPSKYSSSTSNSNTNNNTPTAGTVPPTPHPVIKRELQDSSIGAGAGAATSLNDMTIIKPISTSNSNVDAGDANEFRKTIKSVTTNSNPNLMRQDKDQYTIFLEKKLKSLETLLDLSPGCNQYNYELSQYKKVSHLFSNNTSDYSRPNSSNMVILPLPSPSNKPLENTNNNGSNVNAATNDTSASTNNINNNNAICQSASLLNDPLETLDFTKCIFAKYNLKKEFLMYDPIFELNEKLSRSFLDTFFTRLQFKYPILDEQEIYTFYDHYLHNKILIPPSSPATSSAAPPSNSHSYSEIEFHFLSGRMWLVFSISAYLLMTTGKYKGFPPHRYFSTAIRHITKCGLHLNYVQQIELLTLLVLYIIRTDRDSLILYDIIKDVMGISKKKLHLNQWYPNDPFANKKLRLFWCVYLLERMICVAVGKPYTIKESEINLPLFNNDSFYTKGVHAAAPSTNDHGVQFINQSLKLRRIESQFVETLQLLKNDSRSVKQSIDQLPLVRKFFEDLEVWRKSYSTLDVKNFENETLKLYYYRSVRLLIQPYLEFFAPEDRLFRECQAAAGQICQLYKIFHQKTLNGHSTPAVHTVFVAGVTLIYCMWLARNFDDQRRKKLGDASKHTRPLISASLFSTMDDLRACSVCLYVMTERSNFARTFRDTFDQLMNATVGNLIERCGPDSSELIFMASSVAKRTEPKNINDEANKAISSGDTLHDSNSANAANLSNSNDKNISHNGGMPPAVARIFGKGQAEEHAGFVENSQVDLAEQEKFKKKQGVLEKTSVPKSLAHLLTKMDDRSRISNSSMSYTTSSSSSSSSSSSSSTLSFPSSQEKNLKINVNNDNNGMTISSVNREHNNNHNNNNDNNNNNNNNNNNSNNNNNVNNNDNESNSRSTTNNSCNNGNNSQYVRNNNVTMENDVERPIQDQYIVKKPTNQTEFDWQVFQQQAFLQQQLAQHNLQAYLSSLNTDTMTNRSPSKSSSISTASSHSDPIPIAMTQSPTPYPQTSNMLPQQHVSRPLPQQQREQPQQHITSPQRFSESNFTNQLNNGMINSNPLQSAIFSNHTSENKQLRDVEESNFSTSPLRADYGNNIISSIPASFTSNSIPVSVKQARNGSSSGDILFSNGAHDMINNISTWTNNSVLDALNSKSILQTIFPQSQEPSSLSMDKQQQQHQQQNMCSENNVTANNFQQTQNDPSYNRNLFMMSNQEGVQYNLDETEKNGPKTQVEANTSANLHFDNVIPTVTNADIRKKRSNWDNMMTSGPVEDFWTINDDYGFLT
Procedure: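 Universal 'all 10-mer' protein binding microarrays (Agilent AMADID 015681) probed with GST-tagged S. cerevisiae TFs (full-length or DBD) made by in vitro transcription/translation (PURExpress), about 100-200 nM. Bound TF was detected with fluorescent anti-GST. Each ungapped 8-mer (which stands for itself and its reverse complement) is scored by the PBM enrichment score (E-score), a modified Wilcoxon-Mann-Whitney statistic from -0.5 to +0.5, computed with the Universal PBM Analysis Suite. Scale: above 0.35 generally sequence-specific binding.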
With AGCGGAAA the “PBM E-score” value was 0.358. For ATGCGGAA, the “PBM E-score” value was 0.383. With CGGATTTA the “PBM E-score” value was 0.451. For CCCCGGAG, the “PBM E-score” value was 0.48. In the case of ACAACTCC, the “PBM E-score” value is reported as 0.295. For ATCCCCTG, the “PBM E-score” value was -0.16. In the case of TCCCGGAA, the “PBM E-score” value is reported as 0.44. In the case of ACGGGATC, the “PBM E-score” value is reported as 0.109. For ATGTTAGC, the “PBM E-score” value was -0.0158. CCGCCCGG was tested, and the “PBM E-score” value was 0.402. With AACCGGAA the “PBM E-score” value was 0.391. With AACGCCGA the “PBM E-score” value was 0.433. With CCGGGATA the “PBM E-score” value was 0.395. In the case of CGCGGAGC, the “PBM E-score” value is reported as 0.41. For ACTCCGTG, the “PBM E-score” value was 0.449. ATCAGCGG was tested, and the “PBM E-score” value was 0.29. With CCTCCGCG the “PBM E-score” value was 0.416. With AGCGGAAG the “PBM E-score” value was 0.305. With ATAGTCTA the “PBM E-score” value was -0.141. For CGACGGAG, the “PBM E-score” value was 0.421. CCATCAGC was tested, and the “PBM E-score” value was -0.0147. For GCACTCGC, the “PBM E-score” value was 0.0715. For ACCTACAA, the “PBM E-score” value was -0.178. With CCACAATC the “PBM E-score” value was 0.0776. In the case of CTCGACCA, the “PBM E-score” value is reported as -0.232. In the case of GCTCCGAC, the “PBM E-score” value is reported as 0.374. For GATCGGGC, the “PBM E-score” value was 0.184. For CGCTCCCA, the “PBM E-score” value was 0.0833. In the case of TGTTGAAA, the “PBM E-score” value is reported as -0.0138. CGGCGGAC was tested, and the “PBM E-score” value was 0.411. For AACCGGCA, the “PBM E-score” value was 0.215. For CATTGGCA, the “PBM E-score” value was -0.208. For TAGTACGA, the “PBM E-score” value was -0.0816. With GACGGAAC the “PBM E-score” value was 0.192. With AGTCGGAG the “PBM E-score” value was 0.41. For CTATCGGA, the “PBM E-score” value was 0.444. For ATACGATA, the “PBM E-score” value was -0.118. CAGCTCCA was tested, and the “PBM E-score” value was -0.152. With GGACTTAC the “PBM E-score” value was 0.305. In the case of ACGGGACC, the “PBM E-score” value is reported as 0.0315. With GATTCGGA the “PBM E-score” value was 0.363. With GGTCCGCA the “PBM E-score” value was 0.278. For CCCTCAGC, the “PBM E-score” value was -0.0523. With CGTTTAAC the “PBM E-score” value was -0.174. For AGGACTCC, the “PBM E-score” value was 0.0662. AGGTCCCA was tested, and the “PBM E-score” value was -0.224. With AATTTCCG the “PBM E-score” value was 0.448. With AAGCTCCC the “PBM E-score” value was -0.139. ACCGGCAA was tested, and the “PBM E-score” value was 0.285. CTTCGGCC was tested, and the “PBM E-score” value was 0.154. With ATGTCGGG the “PBM E-score” value was 0.222. For GTCGTCGA, the “PBM E-score” value was -0.121. With CGTTCGTA the “PBM E-score” value was 0.0114. CACGCGGA was tested, and the “PBM E-score” value was 0.379. CTGCGGCC was tested, and the “PBM E-score” value was 0.2. With GGGAGTGA the “PBM E-score” value was 0.0441. In the case of GTACGGAA, the “PBM E-score” value is reported as 0.31. In the case of GAAACCAA, the “PBM E-score” value is reported as 0.0455. With GGGAGAAC the “PBM E-score” value was -0.0233. CGTATCCC was tested, and the “PBM E-score” value was 0.048. With CACGCTCC the “PBM E-score” value was 0.129. For GACCTAAC, the “PBM E-score” value was 0.0677. With GACCGAAC the “PBM E-score” value was 0.122. For ATCCGTGG, the “PBM E-score” value was 0.299. AGCTACCC was tested, and the “PBM E-score” value was -0.243. With CAGGATCG the “PBM E-score” value was 0.00336. With CCTAGCAG the “PBM E-score” value was -0.268. For ATGAGGAG, the “PBM E-score” value was -0.132. In the case of ACATGCTC, the “PBM E-score” value is reported as -0.0918. For CGCCGCAG, the “PBM E-score” value was 0.264. In the case of GAGGCTAA, the “PBM E-score” value is reported as 0.0333. For CTTTGGTA, the “PBM E-score” value was -0.0286. For CCGGAATC, the “PBM E-score” value was 0.435. With GGAATTCC the “PBM E-score” value was 0.441. CGGAGTAC was tested, and the “PBM E-score” value was 0.462. With CCCTCCAG the “PBM E-score” value was -0.0892. With GCCAACGA the “PBM E-score” value was -0.181. With CGGCCGTA the “PBM E-score” value was 0.225. For AGTCCGGA, the “PBM E-score” value was 0.476. In the case of AACTTAGG, the “PBM E-score” value is reported as -0.156. GATGACGC was tested, and the “PBM E-score” value was -0.146. ACCGGGAT was tested, and the “PBM E-score” value was 0.388. With CAGTGGCG the “PBM E-score” value was 0.0163. For CAGCGGAC, the “PBM E-score” value was 0.257. With CCTCCAAC the “PBM E-score” value was -0.212. In the case of AGCCCGGG, the “PBM E-score” value is reported as 0.328. CCCGGGCG was tested, and the “PBM E-score” value was 0.291. With AATCCAGT the “PBM E-score” value was 0.108. In the case of CGGAGCGC, the “PBM E-score” value is reported as 0.391. For ATGCCGCG, the “PBM E-score” value was 0.304. With ATATCCGA the “PBM E-score” value was 0.387. In the case of CCTTTCGC, the “PBM E-score” value is reported as 0.0666. With ACTACTTA the “PBM E-score” value was -0.0798. ACGAACCA was tested, and the “PBM E-score” value was -0.125. In the case of CCGGATAG, the “PBM E-score” value is reported as 0.347. AACTCCGC was tested, and the “PBM E-score” value was 0.49. In the case of ACAGACCA, the “PBM E-score” value is reported as -0.0751. For AAAAAGAG, the “PBM E-score” value was -0.21. For CCTGATCG, the “PBM E-score” value was -0.0211. With ATCCGCAG the “PBM E-score” value was 0.259. In the case of AATCCCCC, the “PBM E-score” value is reported as 0.0792. With TCCTCAGA the “PBM E-score” value was 0.0167. For GTATGGCA, the “PBM E-score” value was -0.204. With ACCTAAGC the “PBM E-score” value was 0.0293. For AAACGGAC, the “PBM E-score” value was 0.197. In the case of CACCCGGA, the “PBM E-score” value is reported as 0.365. TACTCCAA was tested, and the “PBM E-score” value was -0.243. GCGGTGAC was tested, and the “PBM E-score” value was 0.0764. For GCCGGTAA, the “PBM E-score” value was 0.341. With CCGAGGAG the “PBM E-score” value was 0.183. For GTCTGCGA, the “PBM E-score” value was -0.207. In the case of ACCGGCGT, the “PBM E-score” value is reported as 0.3. AAGCCCGA was tested, and the “PBM E-score” value was 0.27. With GAGCCTAC the “PBM E-score” value was 0.0364. AACCTTCA was tested, and the “PBM E-score” value was -0.245. In the case of TTAAAAAA, the “PBM E-score” value is reported as -0.12. In the case of ACGACGCG, the “PBM E-score” value is reported as 0.0212. With TCGGTCAA the “PBM E-score” value was 0.0369. With AGCCTACA the “PBM E-score” value was -0.0936. In the case of ATCCCCGA, the “PBM E-score” value is reported as 0.379. With AACCGGAC the “PBM E-score” value was 0.414. For AAGTGGTA, the “PBM E-score” value was -0.0771. For ATCTTCGG, the “PBM E-score” value was 0.303. With GCCCGGTA the “PBM E-score” value was 0.26. In the case of ACCGGGAA, the “PBM E-score” value is reported as 0.352. CGCCGCCC was tested, and the “PBM E-score” value was 0.284. AAACGACC was tested, and the “PBM E-score” value was -0.0492. CCCCGGGC was tested, and the “PBM E-score” value was 0.342. In the case of ATAGAGAC, the “PBM E-score” value is reported as -0.248. ACTAACGC was tested, and the “PBM E-score” value was 0.0051. For AGGGGATC, the “PBM E-score” value was -0.0127. For GGACGGAC, the “PBM E-score” value was 0.359. CTTTCCGC was tested, and the “PBM E-score” value was 0.332. AATGGTAA was tested, and the “PBM E-score” value was 0.0806. For ACTTTGCT, the “PBM E-score” value was -0.141. With CCCCGTCC the “PBM E-score” value was 0.252. In the case of GCGCCGGA, the “PBM E-score” value is reported as 0.432. With GCGGCGAA the “PBM E-score” value was 0.378. With AGCTCCGG the “PBM E-score” value was 0.458. With GCCGGGAC the “PBM E-score” value was 0.255. CGTCCGAC was tested, and the “PBM E-score” value was 0.243. In the case of CAGTCCGA, the “PBM E-score” value is reported as 0.402. For CGCCGTAA, the “PBM E-score” value was 0.28. In the case of AGCTCCTC, the “PBM E-score” value is reported as -0.144. GTACTGCA was tested, and the “PBM E-score” value was -0.0765. For ACACCGAC, the “PBM E-score” value was 0.26. For CGATCGTA, the “PBM E-score” value was 0.00037. For GCCGCGGC, the “PBM E-score” value was 0.406. CGTTCCGA was tested, and the “PBM E-score” value was 0.288. For ACTTTTCC, the “PBM E-score” value was 0.278. With ATCCCGGG the “PBM E-score” value was 0.392. With CATCCGGC the “PBM E-score” value was 0.354. In the case of CGATCGGC, the “PBM E-score” value is reported as 0.282. With AGGAGCGC the “PBM E-score” value was -0.0703. With GCGGCGGA the “PBM E-score” value was 0.453. With GATCGGAA the “PBM E-score” value was 0.408. For GGGAGCCA, the “PBM E-score” value was -0.264. GATAGTGA was tested, and the “PBM E-score” value was -0.0321. CGGACGGC was tested, and the “PBM E-score” value was 0.313. With AAAATGGT the “PBM E-score” value was 0.184. ATGTTCTG was tested, and the “PBM E-score” value was -0.11. In the case of AGTCCGAT, the “PBM E-score” value is reported as 0.458. For ATAGGACA, the “PBM E-score” value was -0.311. With CGCGGATC the “PBM E-score” value was 0.272. With AACTCCGG the “PBM E-score” value was 0.497. In the case of CGCGTGGC, the “PBM E-score” value is reported as -0.00486. In the case of GCCCCGGA, the “PBM E-score” value is reported as 0.439. In the case of GAGTGAGC, the “PBM E-score” value is reported as -0.125. With ACGCAGGA the “PBM E-score” value was -0.166. For ATCCATTC, the “PBM E-score” value was -0.0913. With CCGGAGGA the “PBM E-score” value was 0.465. With TATTGAAA the “PBM E-score” value was 0.0175.
